# Screens: PubChem, several laboratories
# Gli-Sufu antag = Gli-Sufu pathway antagonism; AID 588413; Sufu-KO-LIGHT fibroblasts, Gli luciferase reporter luminescence; inhibition, % at 5 µM; 0.74% of 340,000 active;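 active = inhibition above about 55%, limit read from the data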;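 also: 0% = DMSO-treated cells and 100% = wells with medium but no cells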
# LRH-1 inv ag = inverse agonists of human LRH-1 (NR5A2). O00482. HEK293T StAR-luciferase reporter, LRH-1 transfected, 24 h. inhibition, % at 3.6 µM. 0.13% of 360,000 active;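 active = inhibition above the mean inhibition of all tested compounds plus 3 SD, cut at about 73% in these data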;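 also: 0% = DMSO wells and 100% = reporter-only cells lacking LRH-1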
# NCOA2 inhibitor = human SRC2 (NCOA2) inhibition | 0.17% of 370,000 active | AID 651957 | HEK293 GAL4-SRC2 luciferase reporter, luminescence | inhibition, % at 9 µM;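 active = inhibition above the mean inhibition of all tested compounds plus 3 SD, set per campaign, cut at about 52% in these data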;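 also: 0% = DMSO treated cells and 100% = cells given Gossypol at 36 µM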
# SRC1 inh = inhibits human SRC1 coactivator; inhibition, % at 3.6 µM; HEK293 GAL4-SRC1 luciferase reporter, luminescence; Q15788; 0.12% of 360,000 active; AID 588354;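 active = inhibition above the campaign mean plus 3 SD, with each screening campaign given its own cutoff, cut at about 60% in these data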;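 also: 0% = DMSO treated cells and 100% = gossypol at 36 µM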
# SRC3 inh = inhibits human SRC3 coactivator. 0.17% of 360,000 active. Q9Y6Q9. inhibition, % at 3.6 µM. HEK293 GAL4-SRC3 luciferase reporter, luminescence. AID 588352;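 active = inhibition above a per-campaign cutoff, the mean of all compounds plus 3 SD, cut at about 60% in these data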;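 also: 0% = DMSO-treated cells and 100% = gossypol-treated cells at 36 µM; higher means less SRC3-driven luciferase light from the GAL4 reporter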
# NR2F2 inh = NR2F2 (human) inhibition, primary screen. P24468. HEK293T NGFI-A luciferase reporter, luminescence. inhibition, % at 8.6 µM. 0.7% of 370,000 active;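 active = inhibition above a per-plate cutoff, mean inhibition of test wells between control levels plus 3 SD, cut at about 38% in these data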;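 also: cells cotransfected with COUP-TFII expression vector driving the NGFI-A reporter; 0% = median of COUP-TF2 test wells and 100% = reporter-only cells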
# Gli-Sufu confirm = confirmation of Gli-SUFU pathway antagonists. 40% of 2,500 active. Sufu-KO-LIGHT cells, Gli luciferase reporter, luminescence. shares compounds with Gli-Sufu antag. inhibition, % at 5 µM. AID 602428;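 active = mean inhibition at 5 µM reaching about 45%, limit read from the data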;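 also: plate controls were DMSO-treated cells for no effect and wells lacking cells for full effect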
# SufuKO cytotox = counter-screen for Gli-SUFU antagonists: cytotoxicity | cytotoxicity, % at 5 µM | 32% of 2,500 active | Sufu-KO-LIGHT cells cytotoxicity, ATP luminescence | AID 651994 | shares compounds with Gli-Sufu antag;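 active = mean cytotoxicity at 5 µM above about 25%, limit read from the data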;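 also: cells exposed to compound overnight for roughly 16 to 18 hours; plate controls were DMSO wells with cells for no effect and medium without cells for full effect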
# Wnt3a cs = inhibits Wnt3a reporter, counter-screen for Gli-SUFU antagonists | Wnt-LIGHT cells, Wnt3a-driven luciferase reporter, luminescence | shares compounds with Gli-Sufu antag | inhibition, % at 6.25 µM | 20% of 2,500 active | AID 651995;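 active = mean inhibition above about 25%, limit read from the data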
# Starred values were filed as active, the others as inactive; · = no result given. Only some compounds are listed: those with a hit (about 1.3% of all), similar ones and a draw of the others.
SMILES,Gli-Sufu antag,LRH-1 inv ag,NCOA2 inhibitor,SRC1 inh,SRC3 inh,NR2F2 inh,Gli-Sufu confirm,SufuKO cytotox,Wnt3a cs
CC(NCc1ccco1)C(=O)N1CCCC1 (stereo unspecified),·,·,3.4,·,·,-0.3,·,·,·
CC(C)(C)OC(=O)NCc1ccccc1/C=C/S(=O)(=O)NCc1ccc(F)cc1,·,·,0.5,·,·,1.2,·,·,·
Cc1cc(C)cc(NS(=O)(=O)c2ccc(-c3cnc(C4CC4)o3)cc2)c1,55.5*,28.7,15.6,-7.8,11.1,-48.6,50.7*,56.7*,-13.6
COc1ccc(N2CCN(C(=O)NCc3ccc(OC)c(Cl)c3)CC2)cc1,56.4*,-7.7,-20.1,-26.4,-0.5,12.4,24.8,8.9,-8.4
c1ccc(-c2c[nH]c3cccc(C4CCCCC4)c23)cc1,·,·,-43.3,·,·,-14.4,·,·,·
CCCCCn1c(CN2CCN(C(=O)OCC)CC2)nc2c1c(=O)n(C)c(=O)n2C,6.3,10.5,-12.5,1.6,22.6,6.0,·,·,·
Cc1ccc(-c2c[n+](CC(=O)c3ccc(Br)cc3)c3n2CCCCC3)cc1,77.3*,19.2,6.8,2.4,28.0,1.7,78.1*,33.5*,-21.0
O=C(c1ccc2c(=O)n(-c3ccccc3)c(=S)[nH]c2c1)N1CCCCC1,60.4*,20.9,12.4,13.2,25.8,36.8,54.5*,36.2*,6.6
CC(=O)OCc1cc(-c2nc3ccccc3[nH]c2=O)nn1-c1ccc(Cl)cc1,51.9,17.6,-8.2,1.2,8.7,13.6,11.0,1.6,-28.0
Cc1cc(NC(=O)COc2ccccc2C)ccc1NC(=O)c1cccs1,50.9,12.3,3.5,10.2,-2.5,0.7,12.2,0.4,-48.1
O=C(NCCCn1ccnc1)/C(=C\c1cccnc1)NC(=O)c1cccc(Br)c1,97.6*,6.4,-3.2,0.2,-0.7,-10.3,36.8,12.7,13.2
Cc1cc(C)nc(OC(C(=O)O)C(OCc2ccccc2)(c2ccccc2)c2ccccc2)n1 (stereo unspecified),4.8,-2.2,-5.6,7.3,4.9,-9.4,·,·,·
O=C(CCC(=O)c1ccccc1)Nc1ccc(C(=O)O)cc1,98.8*,2.3,-8.7,0.8,9.8,15.0,19.1,7.3,6.4
COC(=O)[C@]12C[C@H](CC(=O)NCc3ccc(C)o3)C(=O)N(Cc3ccc(Cl)cc3Cl)C1=C[C@H](COCc1ccccc1)O[C@@H]2C,·,·,0.7,·,·,16.0,·,·,·
Cc1ccccc1Cn1cc(COC(=O)N2CCOCC2)nn1,·,·,-10.3,·,·,-4.6,·,·,·
CCOc1ccc([N+](=O)[O-])cc1CNC1CCCCCCC1,51.8,-3.4,10.4,13.1,10.1,5.9,20.7,7.0,-19.1
O=C(COc1ccc([N+](=O)[O-])cc1)NNC(=O)Nc1ccc([N+](=O)[O-])cc1,97.9*,7.0,-24.6,-3.4,5.2,-8.3,-1.0,-10.1,-1.8
CCNc1nc(CN2CCCCC2)nc2scc(-c3ccccc3)c12,69.2*,14.4,30.8,3.2,13.0,32.4,56.1*,17.7,-31.8
Cc1ccc(COc2ccc(/C=N/NC(=O)c3nnn(-c4nonc4N)c3COc3ccc(F)cc3)cc2)cc1,-9.7,0.0,4.6,-5.1,-1.1,-3.0,·,·,·
CC(NC(=O)c1cc2c(=O)n3ccccc3nc2n(CC2CCCO2)c1=N)c1ccccc1 (stereo unspecified),59.1*,11.1,-21.2,1.3,11.0,1.8,29.9,10.8,-53.0
CCOc1ccc2c(c1)C(C)=CC(C)(C)N2S(=O)(=O)c1ccc(C)cc1,67.0*,38.0,8.9,5.6,13.2,-62.8,64.2*,62.0*,25.0
COC(=O)C/C=C/[C@H](C)[C@@H](NC(=O)C(F)(F)F)c1ccccc1Br,·,·,3.9,·,·,7.5,·,·,·
O=C(C1CCCCC1)N1CCN(c2ccnc3cc(Cl)ccc23)CC1,53.3,-3.5,18.3,22.6,30.3,23.9,56.9*,13.8,-16.5
C=CCN(C(=O)Cn1nc(C)n2c(cc3cc(C)ccc32)c1=O)c1ccccc1,63.4*,20.9,-7.6,0.9,21.9,6.0,24.3,18.0,-24.5
Clc1ccc([C@H]2OC[C@@]3(CNCCN4CCOCC4)CS[C@H](c4ccc(Cl)cc4)N23)cc1,·,·,11.0,·,·,-28.0,·,·,·
SMILES,Gli-Sufu antag,LRH-1 inv ag,NCOA2 inhibitor,SRC1 inh,SRC3 inh,NR2F2 inh,Gli-Sufu confirm,SufuKO cytotox,Wnt3a cs
Cc1cc(NS(=O)(=O)c2ccc(NC(=O)CSc3nnc(SCc4ccc(Cl)cc4)s3)cc2)nc(C)n1,·,·,9.8,·,·,10.1,·,·,·
COc1ccc(CN(CCC(c2ccccc2)c2ccc(OC(C)C)cc2)C(=O)CCl)cc1OC (stereo unspecified),9.5,7.3,13.9,-7.0,0.8,4.5,·,·,·
O=C(CN1CCN(Cc2ccccc2)CC1)Nc1nnc(C(F)(F)F)s1,63.4*,12.4,10.8,1.2,7.1,5.2,28.4,-3.3,-18.2
COc1cc(C=O)c(-c2c(C=O)cc(OC)c3c2OCO3)c2c1OCO2,63.1*,10.0,1.1,-11.8,-11.3,4.0,13.6,18.4,-3.8
COc1cc2c(c(OC)c1OC)-c1ccc(OC)c(=O)cc1[C@@H](N(C)CC#CCO)CC2,65.9*,-1.7,12.2,-7.7,-4.5,-62.4,58.4*,61.6*,40.6*
O=C(NN=C1CCCC1)c1ccc(O)cc1,50.6,-54.5,-49.7,-48.2,-26.0,-22.4,20.9,16.4,8.5
CN1/C(=C\C(=O)CN2C(=O)NC3(CCCCCC3)C2=O)C(C)(C)c2ccccc21,69.7*,16.1,6.3,-12.9,7.2,-12.5,41.1,51.7*,-31.4
O=C(CSc1nnc(-c2ccco2)n1Cc1ccco1)c1ccc([N+](=O)[O-])cc1,·,·,-5.3,·,·,5.3,·,·,·
Cn1c(C2CCCN2C(=O)OC(C)(C)C)n[nH]c1=S (stereo unspecified),53.8,15.9,9.0,1.4,-2.6,-2.1,11.8,5.9,-1.6
COc1cc(OC)c2c(O)c3c(=O)cc(C)oc3c(-c3c(OC)cc4cc5c(c(O)c4c3O)C(=O)CC(C)(O)O5)c2c1 (stereo unspecified),·,·,-5.8,·,·,0.2,·,·,·
C=CCNC(=O)CN(C(=O)Cc1ccc(Cl)cc1)c1cccc(Br)c1,·,·,9.4,·,·,7.6,·,·,·
CC(C)N(C(N)=NC(=O)OCc1ccccc1)C(C)C,·,·,-14.9,·,·,-6.8,·,·,·
C[C@H]1[C@H](NC(=O)c2ccc(C(F)(F)F)cc2)CC[C@@]23CCCN2C(=O)CCC[C@@H]13,·,·,·,·,·,1.9,·,·,·
CCC(=O)c1ccccc1OCCCN1CCC(Cc2ccccc2)CC1,52.5,13.1,22.4,10.7,7.7,21.4,20.9,33.4*,-37.5
CCOC(=O)c1ccc(NC(=O)CSc2nnc(-c3cc(-c4ccccc4)n[nH]3)n2N)cc1,·,·,-13.8,·,·,-14.5,·,·,·
